# Experimental data published in PubChem BioAssay (EPA / NIEHS).
# Calls of active or inactive are those of the source. Rule for the calls: active = hit-call score of the fitted dose curve at least 0.9, where 1 is the maximum; inactive = score below 0.9.
# Tests used:
# Conditions in all cases: mRNA level, 48 h; actives raise or lower the signal
# [1] = read-out: matrix metalloproteinase-10 (MMP10), MMP10 (gene 4319); test: LTEA_HepaRG_MMP10: Life Technologies and Expression Analysis (LTEA) Assay for matrix metalloproteinase-10 (MMP10) using HepaRG (AID 2283517)
# In short: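 Differentiated HepaRG cells in serum-free induction medium exposed 48 h in duplicate to 8-point half-log series up to 100 uM in 0.5% DMSO. mRNA quantified by qRT-PCR, normalised to ACTB, GAPDH, POLR2A; bidirectional fit versus DMSO.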
# MYC, MYC (gene 4609) = test: LTEA_HepaRG_MYC: Life Technologies and Expression Analysis (LTEA) Assay for MYC using HepaRG (AID 2283518)
# In short: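 MYC transcript changes, up or down relative to 0.5% DMSO, from TaqMan qRT-PCR normalized to three housekeeping genes. Human HepaRG cultures received chemicals for 48 h at eight half-log concentrations up to 100 uM, in duplicate.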
# [2] = read-out: matrix metalloproteinase-3 (MMP3), MMP3 (gene 4314); test: LTEA_HepaRG_MMP3: Life Technologies and Expression Analysis (LTEA) Assay for matrix metalloproteinase-3 (MMP3) using HepaRG (AID 2283519)
# In short: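 HepaRG cells (~100,000/well) in serum-free induction medium were dosed in duplicate for 48 h with an 8-point half-log series from 100 uM, 0.5% DMSO. MMP3 mRNA was quantified by Fluidigm TaqMan qRT-PCR, normalized to three housekeeping genes.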
# [3] = read-out: Paternally Expressed 10 (PEG10), PEG10 (gene 23089); test: LTEA_HepaRG_PEG10: Life Technologies and Expression Analysis (LTEA) Assay for Paternally Expressed 10 (PEG10) using HepaRG (AID 2283520)
# In short: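 Differentiated HepaRG cells, plated 48 h then switched to serum-free induction medium, were exposed in duplicate for 48 h to eight half-log concentrations topping at 100 uM in 0.5% DMSO. PEG10 mRNA was quantified by TaqMan qRT-PCR, normalised to ACTB, GAPDH and POLR2A.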
# [4] = read-out: Nuclear factor NF-kappa-B p105 subunit (Homo sapiens) (UniProt P19838); test: LTEA_HepaRG_NFKB1: Life Technologies and Expression Analysis (LTEA) Assay for Nuclear Factor Kappa B Subunit 1 (NFKB1) using HepaRG (AID 2283521)
# In short: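 NFKB1 transcript was measured by TaqMan qRT-PCR on Fluidigm arrays, normalised to three housekeeping genes and fitted in both directions against 0.5% DMSO. HepaRG cells were dosed in duplicate for 48 h in serum-free induction medium, eight half-log steps from 100 uM.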
# [5] = read-out: Protein phosphatase 2A (PPP2R4), PTPA (gene 5524); test: LTEA_HepaRG_PPP2R4: Life Technologies and Expression Analysis (LTEA) Assay for Protein phosphatase 2A (PPP2R4) using HepaRG (AID 2283522)
# In short: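 Differentiated HepaRG cells in serum-free induction medium were exposed in duplicate for 48 h to eight concentrations, top 100 uM with half-log dilutions, in 0.5% DMSO. PPP2R4 mRNA was quantified by TaqMan qRT-PCR, normalized to ACTB, GAPDH and POLR2A.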
# [6] = read-out: Phosphatase and tensin (PTEN), PTEN (gene 5728); test: LTEA_HepaRG_PTEN: Life Technologies and Expression Analysis (LTEA) Assay for Phosphatase and tensin (PTEN) using HepaRG (AID 2283523)
# In short: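 HepaRG cells, 48 h after plating, exposed in duplicate for 48 h in serum-free induction medium to 8 half-log concentrations up to 100 uM (0.5% DMSO). PTEN mRNA by qRT-PCR, normalized to ACTB, GAPDH, POLR2A; bidirectional fit versus DMSO.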
# [7] = read-out: solute carrier (SLC22A1), SLC22A1 (gene 6580); test: LTEA_HepaRG_SLC22A1: Life Technologies and Expression Analysis (LTEA) Assay for solute carrier (SLC22A1) using HepaRG (AID 2283524)
# In short: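 Differentiated human HepaRG cells in serum-free induction medium, exposed 48 h in duplicate to 8-point half-log series from 100 µM top in 0.5% DMSO. SLC22A1 mRNA by TaqMan qRT-PCR normalized to ACTB, GAPDH, POLR2A; bidirectional fit versus DMSO.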
# [8] = read-out: Pyruvate Dehydrogenase Kinase 4 (PDK4), PDK4 (gene 5166); test: LTEA_HepaRG_PDK4: Life Technologies and Expression Analysis (LTEA) Assay for Pyruvate Dehydrogenase Kinase 4 (PDK4) using HepaRG (AID 2283525)
# In short: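 HepaRG cells plated 48 h, then switched to serum-free induction medium and exposed in duplicate for 48 h to 8 half-log concentrations from 100 uM in 0.5% DMSO. PDK4 mRNA measured by qRT-PCR, normalized to ACTB, GAPDH and POLR2A; bidirectional fit versus DMSO.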
# [9] = read-out: NAD(P)H dehydrogenase [quinone] 1 (NQO1), NQO1 (gene 1728); test: LTEA_HepaRG_NQO1: Life Technologies and Expression Analysis (LTEA) Assay for NAD(P)H dehydrogenase [quinone] 1 (NQO1) using HepaRG (AID 2283526)
# In short: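 Differentiated HepaRG cells, plated 48 h and then switched to serum-free induction medium, were exposed in duplicate for 48 h to 8-point half-log concentrations up to 100 uM in 0.5% DMSO. mRNA measured by qRT-PCR, normalized to ACTB, GAPDH, POLR2A; bidirectional fit versus DMSO.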
# [10] = read-out: Nuclear factor erythroid 2-related factor 2 (Homo sapiens) (UniProt Q16236); test: LTEA_HepaRG_NFE2L2: Life Technologies and Expression Analysis (LTEA) Assay for Nuclear factor erythroid 2-related factor 2 (NFE2L2) Transcription Factor using HepaRG (AID 2283527)
# In short: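 Differentiated human HepaRG cells, serum-free induction medium, exposed 48 h in duplicate to eight half-log concentrations up to 100 uM in 0.5% DMSO. NFE2L2 mRNA by Fluidigm TaqMan qRT-PCR, normalised to ACTB, GAPDH, POLR2A; bidirectional change versus DMSO.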
# [11] = read-out: succinate dehydrogenase complex iron sulfur subunit B (SDHB), SDHB (gene 6390); test: LTEA_HepaRG_SDHB: Life Technologies and Expression Analysis (LTEA) Assay for succinate dehydrogenase complex iron sulfur subunit B (SDHB) using HepaRG (AID 2283528)
# In short: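 SDHB transcript level read by TaqMan qRT-PCR, housekeeping-normalised (ACTB, GAPDH, POLR2A), after 48 h chemical treatment of plated HepaRG cells; eight concentrations top 100 uM, half-log steps, 0.5% DMSO, duplicates; fitted both directions against DMSO.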
# [12] = read-out: Signal transducer and activator of transcription 3 (Homo sapiens) (UniProt P40763); test: LTEA_HepaRG_STAT3: Life Technologies and Expression Analysis (LTEA) Assay for Signal transducer and activator of transcription (STAT3) using HepaRG (AID 2283529)
# In short: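 Differentiated HepaRG cells, serum-free induction medium, dosed 48 h in duplicate, 8 half-log concentrations from 100 uM in 0.5% DMSO. STAT3 mRNA by qRT-PCR, normalised to ACTB, GAPDH, POLR2A; bidirectional fit versus DMSO.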
# [13] = read-out: solute carrier (SLCO1B1), SLCO1B1 (gene 10599); test: LTEA_HepaRG_SLCO1B1: Life Technologies and Expression Analysis (LTEA) Assay for solute carrier (SLCO1B1) using HepaRG (AID 2283530)
# In short: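 SLCO1B1 transcript levels were quantified by TaqMan qRT-PCR using three housekeeping genes for normalization. This followed 48 h chemical exposure (100 uM top, half-log, 8 points, 0.5% DMSO) of HepaRG liver cells, with gain or loss fitted relative to DMSO.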
# [14] = read-out: sulfotransferase 2A1 (SULT2A1), SULT2A1 (gene 6822); test: LTEA_HepaRG_SULT2A1: Life Technologies and Expression Analysis (LTEA) Assay for sulfotransferase 2A1 (SULT2A1) using HepaRG (AID 2283531)
# In short: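 Expression change of SULT2A1, by qRT-PCR with three housekeeping-gene normalization, was scored bidirectionally versus DMSO. Cells: differentiated HepaRG, dosed in duplicate for 48 h across 8 points, highest 100 µM, half-log dilution, 0.5% DMSO.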
# [15] = read-out: Transforming Growth Factor (TGFA), TGFA (gene 7039); test: LTEA_HepaRG_TGFA: Life Technologies and Expression Analysis (LTEA) Assay for Transforming Growth Factor (TGFA) using HepaRG (AID 2283532)
# In short: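 Differentiated HepaRG cells exposed 48 hours in serum-free induction medium, 0.5% DMSO vehicle, 8-point half-log series from 100 uM, in duplicate. TGFA mRNA by TaqMan qRT-PCR, normalised to ACTB, GAPDH, POLR2A; bidirectional fit versus DMSO.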
# [16] = read-out: Transforming Growth Factor (TGFB1), TGFB1 (gene 7040); test: LTEA_HepaRG_TGFB1: Life Technologies and Expression Analysis (LTEA) Assay for Transforming Growth Factor (TGFB1) Transporter using HepaRG (AID 2283533)
# In short: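 TGFB1 transcript measured by qRT-PCR with normalisation to three housekeeping genes (ACTB, GAPDH, POLR2A); human HepaRG line treated in duplicate for 48 hr with an 8-point series topping at 100 uM, 0.5% DMSO vehicle, bidirectionally fitted.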
# TIMP1, TIMP1 (gene 7076) = test: LTEA_HepaRG_TIMP1: Life Technologies and Expression Analysis (LTEA) Assay for TIMP1 using HepaRG (AID 2283534);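 note: TaqMan qRT-PCR signal normalized to ACTB GAPDH and POLR2A housekeeping genes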
# In short: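 Bidirectional change in TIMP1 transcript versus 0.5% DMSO, measured by TaqMan qRT-PCR with three housekeeping genes for normalization. HepaRG human liver cells dosed 48 h in duplicate, top concentration 100 uM with half-log dilutions.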
# [17] = read-out: Tumor necrosis factor receptor 1 (TNFRSF1A), TNFRSF1A (gene 7132); test: LTEA_HepaRG_TNFRSF1A: Life Technologies and Expression Analysis (LTEA) Assay for Tumor necrosis factor receptor 1 (TNFRSF1A) using HepaRG (AID 2283535)
# In short: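 mRNA measured by qRT-PCR (TaqMan, Fluidigm arrays) against ACTB/GAPDH/POLR2A housekeepers after 48 h chemical exposure of HepaRG cells. Top concentration 100 uM, half-log 8-point series, duplicates; vehicle 0.5% DMSO, both fit directions.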
# [18] = read-out: Thyroid Hormone Responsive (THRSP), THRSP (gene 7069); test: LTEA_HepaRG_THRSP: Life Technologies and Expression Analysis (LTEA) Assay for Thyroid Hormone Responsive (THRSP) using HepaRG (AID 2283536)
# In short: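 Differentiated HepaRG cells treated 48 h in serum-free induction medium with 8 half-log concentrations up to 100 uM (0.5% DMSO), duplicates. THRSP mRNA by TaqMan qRT-PCR normalised to ACTB, GAPDH, POLR2A; bidirectional fit versus DMSO.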
# Chain of Signal transducer and activator of transcription 3 (Homo sapiens) (P40763 whole entry, looked up): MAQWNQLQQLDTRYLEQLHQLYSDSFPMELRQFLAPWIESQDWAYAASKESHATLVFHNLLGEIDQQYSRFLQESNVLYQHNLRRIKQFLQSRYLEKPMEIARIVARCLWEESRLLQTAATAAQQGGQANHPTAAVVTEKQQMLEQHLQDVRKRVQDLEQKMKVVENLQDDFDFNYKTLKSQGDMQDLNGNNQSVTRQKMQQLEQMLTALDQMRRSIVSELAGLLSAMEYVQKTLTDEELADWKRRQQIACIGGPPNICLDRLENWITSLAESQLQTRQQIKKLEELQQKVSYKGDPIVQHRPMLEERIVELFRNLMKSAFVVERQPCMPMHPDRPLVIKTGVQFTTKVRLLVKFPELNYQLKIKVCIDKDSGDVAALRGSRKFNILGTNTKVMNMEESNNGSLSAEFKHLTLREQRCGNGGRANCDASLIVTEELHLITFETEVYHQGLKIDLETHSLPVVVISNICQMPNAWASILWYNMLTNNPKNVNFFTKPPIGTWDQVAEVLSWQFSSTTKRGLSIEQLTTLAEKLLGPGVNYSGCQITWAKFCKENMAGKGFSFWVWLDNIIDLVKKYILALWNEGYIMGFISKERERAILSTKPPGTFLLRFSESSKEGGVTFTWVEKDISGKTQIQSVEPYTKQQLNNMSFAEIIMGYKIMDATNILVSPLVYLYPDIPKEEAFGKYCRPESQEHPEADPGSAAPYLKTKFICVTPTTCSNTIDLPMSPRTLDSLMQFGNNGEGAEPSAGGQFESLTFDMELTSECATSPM
# Chain of Nuclear factor NF-kappa-B p105 subunit (Homo sapiens) (P19838 whole entry, looked up): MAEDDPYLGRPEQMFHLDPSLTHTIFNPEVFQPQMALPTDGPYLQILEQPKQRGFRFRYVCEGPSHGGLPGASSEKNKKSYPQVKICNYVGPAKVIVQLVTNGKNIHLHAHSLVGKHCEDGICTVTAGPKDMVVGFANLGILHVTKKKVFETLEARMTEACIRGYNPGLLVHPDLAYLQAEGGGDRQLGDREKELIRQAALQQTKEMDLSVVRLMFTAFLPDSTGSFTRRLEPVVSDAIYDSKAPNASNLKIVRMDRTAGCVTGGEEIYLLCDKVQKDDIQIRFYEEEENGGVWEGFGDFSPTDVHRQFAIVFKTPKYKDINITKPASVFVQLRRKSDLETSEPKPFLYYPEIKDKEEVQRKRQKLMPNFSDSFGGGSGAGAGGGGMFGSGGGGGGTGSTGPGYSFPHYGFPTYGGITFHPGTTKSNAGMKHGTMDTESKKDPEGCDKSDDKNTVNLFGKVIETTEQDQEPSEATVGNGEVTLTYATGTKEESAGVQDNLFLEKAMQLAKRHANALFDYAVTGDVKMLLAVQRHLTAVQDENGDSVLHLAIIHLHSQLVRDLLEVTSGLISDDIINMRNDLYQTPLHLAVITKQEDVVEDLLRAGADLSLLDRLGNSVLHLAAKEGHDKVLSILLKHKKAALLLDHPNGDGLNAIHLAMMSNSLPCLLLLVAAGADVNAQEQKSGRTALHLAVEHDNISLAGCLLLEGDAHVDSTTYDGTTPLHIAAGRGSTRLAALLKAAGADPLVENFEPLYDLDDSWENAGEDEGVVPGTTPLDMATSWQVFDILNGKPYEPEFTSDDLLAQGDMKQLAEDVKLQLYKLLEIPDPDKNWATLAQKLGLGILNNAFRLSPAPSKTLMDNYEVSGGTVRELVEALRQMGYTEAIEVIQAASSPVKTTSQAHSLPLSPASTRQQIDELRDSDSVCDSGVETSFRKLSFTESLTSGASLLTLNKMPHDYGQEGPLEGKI
# Chain of Nuclear factor erythroid 2-related factor 2 (Homo sapiens) (Q16236 whole entry, looked up): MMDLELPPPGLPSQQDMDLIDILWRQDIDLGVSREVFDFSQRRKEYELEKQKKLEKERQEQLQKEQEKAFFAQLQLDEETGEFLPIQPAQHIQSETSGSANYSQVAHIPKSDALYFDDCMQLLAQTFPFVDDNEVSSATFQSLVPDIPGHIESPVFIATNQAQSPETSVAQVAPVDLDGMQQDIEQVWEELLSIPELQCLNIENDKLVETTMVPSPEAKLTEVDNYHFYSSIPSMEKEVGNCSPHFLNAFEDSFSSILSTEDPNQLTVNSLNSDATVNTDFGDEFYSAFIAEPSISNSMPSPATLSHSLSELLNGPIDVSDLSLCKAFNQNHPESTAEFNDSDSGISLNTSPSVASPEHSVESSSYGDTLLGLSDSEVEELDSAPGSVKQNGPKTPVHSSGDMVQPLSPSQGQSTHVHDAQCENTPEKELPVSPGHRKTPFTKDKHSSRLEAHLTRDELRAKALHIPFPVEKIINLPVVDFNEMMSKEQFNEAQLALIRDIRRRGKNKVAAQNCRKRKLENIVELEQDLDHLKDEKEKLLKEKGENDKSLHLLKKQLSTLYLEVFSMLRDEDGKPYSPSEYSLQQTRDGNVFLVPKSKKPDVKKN
smiles,measurement,setting,value
CCNc1nc(NC(C)C)nc(SC)n1,outcome,[1],inactive
same,outcome,"MYC, MYC (gene 4609)",inactive
same,outcome,[2],inactive
same,AC50,[3],12.4 µM (active)
same,outcome,[4],inactive
same,outcome,[5],inactive
same,outcome,[6],inactive
same,AC50,[7],37.3 µM (active)
same,outcome,[8],inactive
same,outcome,[9],inactive
same,outcome,[10],inactive
same,outcome,[11],inactive
same,outcome,[12],inactive
same,outcome,[13],inactive
same,outcome,[14],inactive
same,outcome,[15],inactive
same,outcome,[16],inactive
same,outcome,"TIMP1, TIMP1 (gene 7076)",inactive
same,outcome,[17],inactive
same,outcome,[18],inactive
Cc1ccc(O)c(C)c1,outcome,"MYC, MYC (gene 4609)",inactive
same,outcome,[2],inactive
same,outcome,[3],inactive
same,outcome,[4],inactive
same,outcome,[5],inactive
same,outcome,[6],inactive
same,outcome,[7],inactive
same,outcome,[8],inactive
same,outcome,[9],inactive
same,outcome,[10],inactive
same,outcome,[12],inactive
same,outcome,[13],inactive
same,outcome,[14],inactive
same,outcome,[15],inactive
same,outcome,[16],inactive
same,outcome,"TIMP1, TIMP1 (gene 7076)",inactive
same,outcome,[17],inactive
same,outcome,[18],inactive
C=CC(N)=O,outcome,[1],inactive
same,outcome,"MYC, MYC (gene 4609)",inactive
same,outcome,[2],inactive
same,outcome,[3],inactive
same,outcome,[4],inactive
same,outcome,[5],inactive
same,outcome,[6],inactive
same,outcome,[7],inactive
same,outcome,[8],inactive
same,outcome,[9],inactive
same,outcome,[10],inactive
same,outcome,[11],inactive
same,outcome,[12],inactive
same,outcome,[13],inactive
same,outcome,[14],inactive
same,outcome,[15],inactive
same,outcome,[16],inactive
same,outcome,"TIMP1, TIMP1 (gene 7076)",inactive
same,outcome,[17],inactive
same,outcome,[18],inactive
